Calls of active or inactive are those of the source.
What was measured:
Albumin (Bos taurus) = Albumin (Bos taurus) (UniProt P02769); assay: compounds binding labelled BSA control protein – biochemical, small-molecule microarray, Alexa647 label, 635/667 nm fluorescence, artefact control for SMM control protein annotation, profiling panel (AID 1118); settings: BSA-A647 binding, fluorescence 635 nm, higher = more signal;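 further: score merges 667 nm emission intensity and signal-to-noise per printed compound spot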
[1] = probe aXIP binding to arrayed compounds – biochemical, NeuroSMM set, 635/667 nm fluorescence, primary screen (AID 1119); settings: small-molecule microarray, higher = more signal, called active from +8 up or from −8 down;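 further: probe is the protein aXip251-270 applied at 1 µg/mL to compound-printed slides; binding of probe to printed compounds measured as 667 nm fluorescence plus signal to noise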
[2] = probe aNOTCH3 binding on compound microarray – biochemical, small-molecule microarray, 635/667 nm fluorescence, primary screen (AID 1120); settings: higher = more signal;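 further: probe is a biotin-tagged antibody raised against NOTCH3 rather than NOTCH3 protein; score merges spot fluorescence near 667 nm with spot signal to noise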
[3] = probe aNOTCH2 binding on compound microarray – biochemical, small-molecule microarray, 635/667 nm fluorescence, primary screen (AID 1121); settings: higher = more signal;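 further: score merges feature fluorescence read at 667 nm with its signal to noise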
[4] = target: Carbonic anhydrase 2 (Homo sapiens) (UniProt P00918); assay: compounds binding carbonic anhydrase 2 – biochemical, small-molecule microarray, Alexa647-labelled CAII, profiling panel (AID 1122); settings: CAII-A647 binding fluorescence, higher = more signal
[5] = COS7 lysate on small-molecule microarray, probe aHis, 635 nm (AID 1123); settings: COS7 cell lysate, fluorescence, higher = more signal;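 further: z-score combines 667nm fluorescence intensity with signal-to-noise per printed compound spot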
[6] = probe aLAP1 signal on lysate-treated microarray – cell lysate, small-molecule microarray, COS7 lysate, primary screen (AID 1124); settings: probe aLAP1, fluorescence, higher = more signal;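 further: lysate comes from COS7 cells expressing LAP1 and is applied at 0.3 µg/mL; score merges spot fluorescence near 667 nm with signal-to-noise over triplicate slides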
Sam68 (KHDRBS1) = assay: compounds binding KHDRBS1 protein – biochemical, small-molecule microarray, 635 nm fluorescence, primary screen (AID 1125); settings: higher = more signal;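 further: score merges 667 nm channel intensity with signal to noise over triplicate slides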
[7] = tested on: Chordin-like protein 2 (CHRDL2); assay: compounds binding chordin-like 2 – biochemical, small-molecule microarray, 635 nm fluorescence, primary screen (AID 1126); settings: fluorescence 635 nm, higher = more signal;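 further: printed compound slides probed with Chrdl2 protein at 4 µg/mL for 1 h at 4 C; score merges 667 nm emission intensity with signal to noise over three replicate slides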
[8] = target: Concanavalin-A (Canavalia ensiformis) (UniProt P02866); assay: compounds binding concanavalin A lectin – biochemical, small-molecule microarray, Alexa647 label, 635 nm, artefact control for SMM control protein annotation, primary screen (AID 1127); settings: ConA-A647 binding fluorescence, higher = more signal;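 further: z combines 667 nm emission intensity with signal-to-noise across three replicate slides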
[9] = compounds binding Alexa647 anti-His antibody – biochemical, small-molecule microarray, 635 nm fluorescence, artefact control for SMM control protein annotation, primary screen (AID 1128); settings: higher = more signal;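 further: score merges feature fluorescence with signal-to-noise for each printed compound spot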
[10] = tested on: Human papillomavirus type 1a E7 protein (residues 1-88); assay: HPV1a E7 small-molecule binders, primary screen, biochemical, small-molecule microarray, residues 1-88, 635 nm (AID 1129); settings: small-molecule microarray binding, fluorescence 635 nm; higher = more signal
[11] = target: Focal adhesion kinase 1 (Homo sapiens) (UniProt Q05397); assay: PTK2 protein binding on printed compound slides – biochemical, small-molecule microarray, 635/667 nm fluorescence, BSA, DTT, primary screen (AID 1130); settings: 635 nm fluorescence, higher = more signal;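 further: composite of spot emission at 667 nm and signal to noise over triplicate slides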
[12] = tested on: Fibrinogen (Alexa647-labelled); assay: Alexa647-fibrinogen binding to printed small molecules – biochemical, small-molecule microarray, 635/667 nm fluorescence, artefact control for SMM control-protein annotation, profiling panel (AID 1131); settings: fibrinogen-A647 binding fluorescence, higher = more signal;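 further: z-score merges 667 nm fluorescence with per-spot signal-to-noise over triplicate slides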
[13] = target: Follistatin (Homo sapiens) (UniProt P19883); assay: FST protein binding to printed compounds – biochemical, small-molecule microarray, 635/667 nm fluorescence, primary screen (AID 1132); settings: 635 nm fluorescence, higher = more signal
[14] = target: Fibroblast growth factor 2 (Homo sapiens) (UniProt P09038); assay: basic fibroblast growth factor binding to printed compounds – biochemical, small-molecule microarray, 635/667 nm fluorescence, primary screen (AID 1133); settings: FGF2, fluorescence 635/667, higher = more signal
[15] = JC-1 mitochondrial potential readout, lung cancer cells – cell-based, A549, JC-1 fluorescence, basal, 24 h, 100 nL, profiling panel (AID 1138); settings: higher = more signal;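 further: A549 lung adenocarcinoma cells under basal conditions with no added stimulus; test concentration not given here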
Lefty1 = Lefty1 protein binding to printed compounds – biochemical, small-molecule microarray, 635/667 nm fluorescence, primary screen (AID 1139); settings: fluorescence 635/667, higher = more signal
[16] = tested on: wheat germ agglutinin (Triticum aestivum), Alexa647-labelled; assay: Alexa647-WGA lectin binding to printed small molecules – biochemical, small-molecule microarray, 635/667 nm fluorescence, artefact control for SMM control-protein annotation, profiling panel (AID 1140); settings: WGA-A647 binding, 635 nm fluorescence, higher = more signal;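 further: score merges 667 nm feature emission with signal to noise over triplicate slides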
[17] = target: Luciferin 4-monooxygenase (Photinus pyralis) (UniProt P08659); assay: inhibition of purified Photinus pyralis luciferase – biochemical, luminescence, purified enzyme, 2006 set, primary screen (AID 1141); settings: purified firefly luciferase, SteadyGlo luminescence, 30 min; higher = more signal, called active from +8 up or from −8 down;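 further: cell-free assay with purified firefly luciferase at 100 ng per well in PBS; test concentration not given here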
Sequence of Luciferin 4-monooxygenase (Photinus pyralis) (P08659 whole entry, looked up): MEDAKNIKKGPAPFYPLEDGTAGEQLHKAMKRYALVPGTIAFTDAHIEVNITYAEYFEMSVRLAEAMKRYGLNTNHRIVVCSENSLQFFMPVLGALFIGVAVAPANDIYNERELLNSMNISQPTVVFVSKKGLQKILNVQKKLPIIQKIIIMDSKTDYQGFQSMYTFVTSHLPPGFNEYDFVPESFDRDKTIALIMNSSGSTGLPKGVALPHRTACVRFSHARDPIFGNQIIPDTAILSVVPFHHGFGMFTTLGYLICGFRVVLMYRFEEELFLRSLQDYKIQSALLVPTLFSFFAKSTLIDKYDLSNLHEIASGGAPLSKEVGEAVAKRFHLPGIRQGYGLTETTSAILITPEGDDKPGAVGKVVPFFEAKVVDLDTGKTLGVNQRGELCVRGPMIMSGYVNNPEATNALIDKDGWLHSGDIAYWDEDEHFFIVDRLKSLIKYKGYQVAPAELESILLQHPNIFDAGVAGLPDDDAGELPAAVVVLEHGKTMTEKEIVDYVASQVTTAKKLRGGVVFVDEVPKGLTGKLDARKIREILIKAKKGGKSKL

Sequence of Follistatin (Homo sapiens) (P19883 whole entry, looked up): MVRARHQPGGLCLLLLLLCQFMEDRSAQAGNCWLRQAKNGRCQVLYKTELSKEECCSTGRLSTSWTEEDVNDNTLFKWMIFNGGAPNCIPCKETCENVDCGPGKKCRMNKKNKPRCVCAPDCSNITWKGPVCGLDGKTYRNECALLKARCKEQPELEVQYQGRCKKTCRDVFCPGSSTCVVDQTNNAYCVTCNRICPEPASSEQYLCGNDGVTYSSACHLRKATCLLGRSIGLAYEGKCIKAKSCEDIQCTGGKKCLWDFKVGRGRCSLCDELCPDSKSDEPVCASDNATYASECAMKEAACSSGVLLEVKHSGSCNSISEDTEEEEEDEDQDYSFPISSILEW
Sequence of Focal adhesion kinase 1 (Homo sapiens) (Q05397 whole entry, looked up): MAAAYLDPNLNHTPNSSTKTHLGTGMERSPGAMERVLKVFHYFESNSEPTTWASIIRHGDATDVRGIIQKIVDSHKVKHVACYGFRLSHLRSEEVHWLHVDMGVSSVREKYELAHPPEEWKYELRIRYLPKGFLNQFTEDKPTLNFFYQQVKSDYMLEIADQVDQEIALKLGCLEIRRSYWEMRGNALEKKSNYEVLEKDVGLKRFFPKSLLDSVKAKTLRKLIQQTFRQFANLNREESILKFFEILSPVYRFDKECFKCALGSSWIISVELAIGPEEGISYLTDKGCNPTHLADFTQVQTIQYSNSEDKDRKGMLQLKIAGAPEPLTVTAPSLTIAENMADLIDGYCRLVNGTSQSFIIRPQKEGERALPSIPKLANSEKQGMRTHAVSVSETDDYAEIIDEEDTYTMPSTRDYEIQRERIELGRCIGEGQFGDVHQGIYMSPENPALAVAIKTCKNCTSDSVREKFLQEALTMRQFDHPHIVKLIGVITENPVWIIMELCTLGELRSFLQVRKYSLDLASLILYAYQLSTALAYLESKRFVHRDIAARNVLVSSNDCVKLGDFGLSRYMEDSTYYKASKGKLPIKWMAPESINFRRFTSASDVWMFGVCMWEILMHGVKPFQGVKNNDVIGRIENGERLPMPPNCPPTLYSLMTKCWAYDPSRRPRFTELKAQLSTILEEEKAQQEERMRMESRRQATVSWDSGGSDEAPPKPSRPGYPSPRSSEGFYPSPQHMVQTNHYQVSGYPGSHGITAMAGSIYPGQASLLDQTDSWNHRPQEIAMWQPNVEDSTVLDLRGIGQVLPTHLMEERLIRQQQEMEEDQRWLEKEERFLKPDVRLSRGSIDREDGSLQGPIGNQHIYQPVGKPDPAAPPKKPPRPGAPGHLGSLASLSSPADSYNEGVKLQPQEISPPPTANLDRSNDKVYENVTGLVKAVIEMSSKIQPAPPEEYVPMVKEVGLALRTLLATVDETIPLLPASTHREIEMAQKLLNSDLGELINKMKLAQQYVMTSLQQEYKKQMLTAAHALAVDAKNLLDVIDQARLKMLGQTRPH
Sequence of Fibroblast growth factor 2 (Homo sapiens) (P09038 whole entry, looked up): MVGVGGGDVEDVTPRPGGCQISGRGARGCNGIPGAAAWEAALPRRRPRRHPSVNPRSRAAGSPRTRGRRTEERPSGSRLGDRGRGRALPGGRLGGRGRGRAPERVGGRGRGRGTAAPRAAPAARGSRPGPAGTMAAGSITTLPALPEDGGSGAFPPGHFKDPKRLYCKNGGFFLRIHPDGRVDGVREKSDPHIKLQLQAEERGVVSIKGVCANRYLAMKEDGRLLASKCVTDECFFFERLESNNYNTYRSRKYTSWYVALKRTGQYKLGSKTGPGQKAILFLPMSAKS
Sequence of Albumin (Bos taurus) (P02769 whole entry, looked up): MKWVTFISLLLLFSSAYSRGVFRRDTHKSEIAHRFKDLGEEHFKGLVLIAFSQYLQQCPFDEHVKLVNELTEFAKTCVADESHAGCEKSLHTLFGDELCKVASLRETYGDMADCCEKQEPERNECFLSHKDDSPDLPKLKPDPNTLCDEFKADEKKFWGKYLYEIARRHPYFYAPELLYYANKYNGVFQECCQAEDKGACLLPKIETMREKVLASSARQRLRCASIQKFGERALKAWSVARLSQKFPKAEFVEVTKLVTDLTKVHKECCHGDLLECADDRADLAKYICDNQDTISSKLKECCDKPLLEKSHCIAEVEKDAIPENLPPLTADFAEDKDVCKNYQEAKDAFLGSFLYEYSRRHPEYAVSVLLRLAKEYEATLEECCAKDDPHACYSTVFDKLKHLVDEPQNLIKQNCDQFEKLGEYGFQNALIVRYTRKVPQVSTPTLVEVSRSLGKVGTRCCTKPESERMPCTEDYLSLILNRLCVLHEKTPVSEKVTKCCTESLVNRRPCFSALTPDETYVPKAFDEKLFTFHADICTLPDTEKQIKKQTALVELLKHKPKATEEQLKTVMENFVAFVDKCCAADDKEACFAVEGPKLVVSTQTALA
Sequence of Concanavalin-A (Canavalia ensiformis) (P02866 whole entry, looked up): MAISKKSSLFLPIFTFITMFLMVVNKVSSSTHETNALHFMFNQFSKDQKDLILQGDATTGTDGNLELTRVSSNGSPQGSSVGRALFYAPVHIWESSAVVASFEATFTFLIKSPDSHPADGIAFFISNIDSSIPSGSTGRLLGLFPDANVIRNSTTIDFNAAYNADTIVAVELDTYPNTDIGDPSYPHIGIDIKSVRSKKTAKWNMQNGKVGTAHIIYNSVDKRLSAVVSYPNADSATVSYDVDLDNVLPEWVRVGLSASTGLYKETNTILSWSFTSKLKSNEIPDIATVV

SMILES | composite z-score (Albumin (Bos taurus)) | composite Z-score [1] | composite z-score [2] | composite z-score [3] | composite z-score [4] | composite z-score [5] | composite z-score [6] | composite z-score (Sam68 (KHDRBS1)) | composite z-score [7] | composite z-score [8] | composite z-score [9] | composite z-score [10] | composite z-score [11] | composite z-score [12] | composite z-score [13] | composite z-score [14] | z-score [15] | composite z-score (Lefty1) | composite z-score [16] | z-score [17]
COCCOC(=O)N1C(=O)[C@@]2(c3cc(C#CCCO)ccc31)[C@H](C(N)=O)[C@H]1C(=O)O[C@H](c3ccccc3)[C@H](c3ccccc3)N1[C@@H]2c1ccc(O)cc1 | 0.205 | -0.516 (inactive) | -0.159 | -0.118 | 0.463 | 0.387 | 0.505 | 0.0991 | -0.464 | -0.332 | -0.0637 | -0.469 | -0.167 | 0.141 | -0.15 | 0.0091 | 0.0757 | -0.431 | 0.115 | -0.381 (inactive)
COCCCNC(=O)[C@@H]1c2ccccc2C(=O)N(Cc2ccccc2Cl)[C@H]1c1ccc(CO)cc1 | -0.432 | -0.129 (inactive) | -0.147 | 0.151 | 0.656 | 1.72 | -0.503 | 0.95 | 0.683 | 0.772 | 3.19 | 1.17 | 0.36 | 0.381 | 1.33 | 1.04 | 2.35 | 0.753 | -0.0431 | -1.27 (inactive)
COc1ccc(C(=O)Nc2ccc(CN3C(=O)[C@]4(O[C@H](CCO)[C@@H]([Si](C)(C)c5ccc(OC)cc5)[C@@H]4C)c4ccccc43)cc2)cc1 | 0.357 | 0.377 (inactive) | 0.149 | -0.0891 | 0.283 | 0.417 | -0.337 | 1.22 | 0.531 | 1.09 | 0.215 | 1.06 | 0.246 | 0.599 | 0.995 | 0.894 | -1.41 | 1.36 | 0.526 | 0.362 (inactive)
COc1cccc(-c2cccc(=O)o2)c1 | -0.172 | 2.41 (inactive) | 0.366 | 0.38 | 0.111 | 0.175 | -0.0345 | -0.579 | 0.683 | -0.664 | 0.0707 | -0.0477 | -0.0753 | -0.51 | 0.302 | 0.0278 | -0.376 | -0.198 | 0.143 | -0.0346 (inactive)
C=CCN1C(=O)[C@]2(O[C@H](CCn3cc([C@H](O)c4ccccc4)nn3)[C@@H]([Si](C)(C)c3ccc(OC)cc3)[C@@H]2C)c2cc(N3CCC3=O)ccc21 | 0.621 | 0.156 (inactive) | -0.226 | -0.0826 | 0.337 | 0.855 | 0.407 | 0.564 | 0.587 | 0.882 | 0.211 | 1.16 | 0.309 | -0.713 | 1.28 | 0.792 | 1.37 | 1.2 | 0.386 | 0.114 (inactive)
CC1CC/C=C\[C@H]2OC34C=CCN(C(C)(C)C)C(=O)[C@H]3N(CCO)C(=O)[C@@H]4C2C(=O)O1 (stereo not given in full) | 0.922 | 0.108 (inactive) | -0.341 | -0.148 | 0.917 | 1.08 | 1.41 | -0.719 | -1.31 | -2.33 | -0.931 | -0.585 | -0.0131 | -0.671 | -0.352 | -0.845 | -0.315 | -0.991 | 0.119 | 0.864 (inactive)
[N-]=[N+]=NCc1ccccc1C[C@]1(C(=O)N2CCCCC2)N=C(c2ccc(OCCCO)cc2)O[C@H]1c1ccccc1N=[N+]=[N-] | 0.836 | -0.602 (inactive) | 0.194 | 0.0097 | 0.593 | 2.45 | 0.799 | 1.33 | -0.518 | 1.1 | 2.87 | 1.23 | 1.71 | 0.984 | 0.887 | -0.0521 | -0.756 | -0.0342 | 1 | -9.69 (active)
C[C@@]1([C@@H](NC(=O)c2ccc(-c3ccccc3)cc2)c2ccc(Cl)cc2)C[C@H]1C1CCCCC1 | 0.688 | -0.286 (inactive) | 0.305 | -0.0527 | 0.302 | 2.21 | 0.0789 | 1.29 | -0.564 | 1.01 | 2.1 | 1.15 | 0.473 | 0.869 | 0.663 | -0.246 | 0.532 | 0.112 | 0.695 | 0.321 (inactive)
CC1(C)C2C=C(C(O)C3C=CC4C(=O)NC(=O)C4N3Nc3ccc(Cl)cc3Cl)C[C@@H]1C2 (stereo not given in full) | 0.818 | 0.392 (inactive) | 0.323 | 0.155 | 0.423 | 1.24 | 0.906 | 0.337 | 0.061 | 0.899 | 1.26 | 0.87 | -0.167 | 0.606 | 1.02 | -0.169 | -1.44 | 0.317 | 0.698 | 0.155 (inactive)
